Bioassay records as filed in PubChem BioAssay.
IL-2 act – activators of IL-2. hit rate 0.065% among 360,000. IL-2 activation reporter assay, cell-based qHTS; stimulated with anti-CD3/CD4/CD28 beads; in transgenic mouse T cells. activation, % (series mostly up to about 46 µM). AID 652025; in the data active = activation above about 50%; inconclusive = mostly about 30% to 49%; note: 0% is about no effect
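Using fluorescent plate cytometry, EGFP and DsRed are detected in transgenic mouse T cells stimulated 18 h at 37 degrees C with antibody-coated beads after 60 min compound pretreatment.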
p53 reactivation – mutant p53 re-activation in reporter cells | Potency, µM (top dose mostly 92.2 µM), without a hit: top-dose activity change, positive = activation, usual class: activators | AID 504706 | hit rate 0.063% among 320,000 | H1299 p53-A138V BP100-luciferase reporter, luminescence, 24 h; note: potency is the fitted concentration of half-maximal effect; % of control where 0% means no effect; nearly all actives have a fitted effect of over 45% in size
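H1299 (p53-null), stable ts p53-A138V + BP100-Luc; 1000 cells/well, Opti-MEM/10% FBS; cpd 4 pt, 1:5; 24 h, 37 deg C, 5% CO2; detection reagent 10 min RT; luminescence.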
Mito fusion act – blocks mitochondrial division or promotes mitochondrial fusion. Potency, µM (titrated, usually from 46.1 µM), for inactives: at the top dose growth rescue (activation), hits mostly activators. S. cerevisiae fusion-defective mutant growth rescue, CellTiterGlo 48 h. AID 485298. hit rate 0.23% among 320,000; note: potency is the fitted concentration of half-maximal effect; % of control where 0% means no effect; nearly all actives have a fitted effect of over 45% in size
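Yeast fusion mutant, YPEG (non-fermentable carbon), compound, 48 h at 37C non-permissive; CellTiterGlo added, 10 min RT, luminescence read. Rescued growth = division inhibition.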
TCR activator – T cell receptor activation. primary human leukocytes, anti-CD3, IL-2 HTRF, 48 h. Potency, µM (series often up to 9.22 µM), for inactives: at the top dose activation of IL-2 secretion, hits mostly activators. 330,000 tested, under 10 active. AID 504894; note: % of control where 0% means no effect
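Readout: HTRF IL-2, Eu-cryptate/d2 antibody pair, 320nm excitation, 665nm emission. Stimulus: a-CD3 beads, no co-stimulation. Cells: primary human leukocytes. Exposure: 48 hr with compound.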
BRCA1 expr act – BRCA1 expression activation; MCF7-BRCA1-FFLuc reporter, luminescence, 48 h; response scale: scaled: vehicle 0%, 10 µM genistein 100%; Potency, µM (titrated, usually from 46.1 µM), without a hit: at the highest dose activation, actives largely listed as activators; hit rate 1.1% among 380,000; AID 624202; note: potency is the fitted concentration of half-maximal effect; nearly all actives have a fitted effect of over 80% in size
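MCF7 cells carrying a BRCA1-firefly luciferase reporter (2000 cells/well, phenol-red free MEM) were attached for 2 h at 37 °C, then given compounds for 48 h. Luminescence was read 15 min after luciferase reagent; activity normalized to genistein (10 microM) and DMSO.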
* = called active by the depositor; ? = inconclusive; / = no result given; ! = a repeat was not active; [ ] = dose if it differs, or a comment. Compounds with a hit are over-represented: about 1.3% of the library has one in this group of screens. Unless noted, calls come from the whole dose curve; as a rule, active = well fitted curve in the direction sought with a large enough effect; inconclusive = small, poorly fitted or top-dose-only effect, or another doubt; inactive = no such curve, though single readings can be large; an effect the other way counts as inactive or inconclusive.

SMILES | IL-2 act | p53 reactivation | Mito fusion act | TCR activator | BRCA1 expr act
c1ccc(CCNCc2ccccc2)cc1 | 0 | -6% | -4% | -4%[46.1 µM] | 17%
Cc1c(N=Cc2c(O)n(C3CCCCC3)c(=O)[nH]c2=O)c(=O)n(-c2ccccc2)n1C | 62* | -2% | -2% | -1% | -8%
NC(Cc1ccccc1)c1nc2ccccc2[nH]1 (stereo unspecified) | 1 | 12% | 3% | -2% | 64%
CC(Cc1ccccc1)NC(N)=O (stereo unspecified) | 0 | -3% | -9% | 4% | -5%
Cc1cc(/C=C/c2ccnc3ccccc23)ccc1N(CCCl)CCCl | / | / | / | / | 0%
S=C(S)N1CCCC1 | -1 | -4% | -82% | 0% | -1%
O=C(Cn1c(=O)oc2ccccc21)NCCc1ccccc1 | -4 | 9% | -45% | 2% | 40%
Cc1cccc(OCCn2c(=O)oc3ccc(C)cc32)c1 | -1 | 5% | 19% | 0% | 8.9µM*
COc1ccc(C(C)(C)C)cc1NC(=O)CCCn1c(=O)oc2ccccc21 | -2 | -19% | 20% | 4%[46.1 µM] | -10%
Brc1c(Br)c(Br)c2n[nH]nc2c1Br | / | / | 4.6µM* | / | /
CC(=O)OCC1=C(C(=O)O)N2C(=O)[C@@H](NC(=O)CCC[C@@H](N)C(=O)O)[C@H]2SC1 | / | / | 4% | / | /
Cc1ccc(N2CCN(C(=O)c3cn(CC4CCCCC4)nn3)C(C)C2)cc1 (stereo unspecified) | -5 | / | / | -5% | 2.5µM*
CCC(=O)Nc1ccc(C(=O)OCc2ccccc2Cl)cc1 | 1 | 16% | 15% | -1% | 7.1µM*
Cc1ccc2c(c1N)C(=O)c1ccccc1C2=O | 2 | ? | -14% | 6% | 10µM*
O=C(O)C(F)(F)S(=O)(=O)O | -1 | 1% | 3.2µM* | 0% | 0%
CCN(CC)C(=O)c1ccc(NC(=O)c2cccc(F)c2)cc1 | 2 | 18% | -2% | -3% | 11µM*
COc1ccc(-c2nc3ccccc3c(=O)o2)cc1 | -2 | -4% | 1% | 1% | 14µM*
C[C@]12CCC3C(CC[C@H]4C[C@@H](O)CC[C@]34C)[C@H]1CC[C@H]2O (stereo partly specified) | 0 | -2% | / | 1% | -25%
COc1nc(NC2CCCCC2)nc(NC(C)(C)C)n1 | -2 | / | / | -6% | ?
Nc1ccc2c(c1)Cc1cc([N+](=O)[O-])ccc1-2 | -5 | ? | 23% | -4% | 10µM*
CCC(=O)Nc1ccc(Cl)c(Cl)c1 | 0 | / | / | 0% | -11%
O=C(N1CCCCCC1)N1CC1 | 1 | / | / | -3% | 25%
O=C(CI)c1ccc(Cl)cc1 | / | / | / | / | 16%
COCCCNC(=O)c1c(NC(=O)c2ccccc2)n(Cc2ccccc2)c2nc3ccccc3nc12 | 68* | / | / | 4% | 8%
O=c1c2cc(N3CCOCC3)ccc2[nH]c(=S)n1Cc1ccc(Cl)cc1 | 1 | 17% | 9% | -3% | 11µM*
SMILES | IL-2 act | p53 reactivation | Mito fusion act | TCR activator | BRCA1 expr act
NC(Cc1nc2ccccc2[nH]1)c1ccc(Cl)cc1 (stereo unspecified) | -2 | ? | -8% | 6% | 11µM*
O=[N+]([O-])c1ccc2c(c1)Cc1cc(O)ccc1-2 | -3 | / | / | 6% | 26%
COc1ccc(CCN2CCCC(CN(C)C(=O)c3cc(C)oc3C)C2)cc1 (stereo unspecified) | -1 | 35µM* | 0% | 2% | 7.9µM*
CC(C)N(Cc1ccccc1)C(=O)CCS(=O)(=O)c1ccc2c(c1)oc(=O)n2C | -3 | ? | 6% | 0% | 0%
O=c1[nH]/c(=C\c2ccc(N(CCCl)CCCl)cc2)c(=O)[nH]/c1=C\c1ccc(N(CCCl)CCCl)cc1 | / | / | / | / | -15%
CCS(=O)(=O)Nc1ccc(C2=NN(C(=O)c3ccco3)C(c3ccc(Cl)o3)C2)cc1 (stereo unspecified) | 0 | -16% | / | 0%[46.1 µM] | -100%
O=C(O)C(Cl)(Cl)Cl | 1 | / | / | 9% | -5%
COc1ccc(-n2nc(C(=O)NCC(=O)N3CCC4(CC3)OCCO4)c3ccccc3c2=O)cc1Cl | -3 | ? | 6% | 1% | 10µM*
